This note sets out measurements from ChEMBL document CHEMBL4513216, “Probing the Open Global Health Chemical Diversity Library for Multistage-Active Starting Points for Next-Generation Antimalarials” (ACS Infect Dis, 2020).

Screen size: about 69,000 compounds; about 8,600 (12%) showed an effect of 50% or more. The entries come from a sample that favours strong results as a whole.

The test system of this assay is Plasmodium berghei. Kind of assay: Screen against P. berghei liver stage (PbLuc), transformed with Luciferase, at 10uM. The note with it: tested at 10 uM. The assay is classed as functional, HepG2.
For `CN(C)C(=O)n1c(C(=O)NC(C)(C)CO)cc2c1c1ccccc1n2C`, the INHIBITION is listed as -24.9%. As to `CNC(=O)c1sc2ccccc2c1C1CCN(c2nc(C)cc(C)n2)C1` (centres undefined), the INHIBITION came to 0.696%. To `O=c1ccc(-c2cccs2)nn1CN1CCN(C2CCS(=O)(=O)C2)CC1` (centres undefined) belongs -4.52%; to `CCc1ccccc1OC1CN(C(=O)CN(C)Cc2cccnc2)C1`, -76.5%; to `CNC(=O)c1cccc(CNC(C)c2ccc(F)cc2N(C)C)c1` (centres undefined), 66.8%. To `Cc1ncsc1C(=O)N1CCCC1c1c(C)nn(C)c1C` (centres undefined) belongs 16.6%. In the case of `CN(C)C(=O)CC1CC2(CCN(Cc3cccs3)CC2)c2ccccc21` (centres undefined), the INHIBITION came to 45.2%. To `CC(N)C(=O)N1CCC(Oc2cccc(C(F)(F)F)c2)CC1` (centres undefined) belongs 26.6%.

As for `OCC1(NCc2cnc(-c3ccsc3)s2)CCOCC1`, the INHIBITION was -11.7%.

Regarding `O=C(CCCn1cncn1)NC1CCc2nccn2C1` (centres undefined), the INHIBITION is recorded as 62.1%.

Consider `COCC(=O)N1CCCC(Cc2cnc(-c3c(C)n[nH]c3C)cn2)C1` (centres undefined), for which the INHIBITION is -29.8%.

Take `O=C(Nc1cnccn1)[C@@H]1C[C@H]2OCC[C@H]2N(Cc2ccsc2)C1`: the INHIBITION came out at -38.9%. Consider `NC(=O)c1ccc(CN2CCCC(N3CCCCCC3)C2)cc1` (centres undefined), for which the INHIBITION was 22%. To `COCCC(=O)N1CCOCC(Cc2ccc3c(ccn3C)c2)C1` (centres undefined) belongs 17.475%. To `FC(F)(F)Oc1ccc(-c2noc([C@@H]3Cc4nc[nH]c4CN3)n2)cc1` belongs 64.8%; to `O=S(=O)(C1CC1)N1CCO[C@@H]2CN(Cc3cccs3)C[C@@H]2C1`, -23.4%; to `c1ccc(O[C@@H]2CO[C@@]3(CCCN(CC4CCOCC4)C3)C2)nc1`, 32.2%. The figure for `NC(=O)[C@H]1CCCN(c2nccc(-c3c[nH]nc3-c3cccnc3)n2)C1` is 54.5%.

In the case of `Cc1nccn1CCNC(=O)C1(C)CC(c2ccccc2)=NO1` (centres undefined), the INHIBITION worked out at -1.16%. `Cn1ccnc1C(=O)NC[C@@H]1OC[C@H]2CN(S(C)(=O)=O)CC[C@H]21`: the INHIBITION came out at 64.7%. To `COc1ccccc1CN1CC[C@]2(C[C@@H](OC)CO2)C1` belongs -79.4%; to `C1CCC(c2nnc3sc(C4CCOC4)nn23)C1` (centres undefined), 16.7%; to `CC(NCc1cccnc1)c1cc2c(cc1Br)OCCO2` (centres undefined), 15%. The figure for `COc1cc(NC(=O)N2CCCC2c2nncn2C)ccc1Br` (centres undefined) is 55.6%; for `Cc1onc(-c2ccncc2)c1C(=O)NC1CCCOC1` (centres undefined) it is 10.8%. To `O=C(NCC1CC1)c1nc2c(o1)CN(CC1CC1)C2` belongs -48.4%. Take `O=C(NCC(O)c1ccc(F)cc1F)c1cccnc1O` (centres undefined): the INHIBITION is 38.3%.

In the case of `CCCc1nc(C)c(C(=O)NCCN2CCOCC2)s1`, the INHIBITION came out at -65.3%. The figure for `Cn1cc(CN2CCc3c(CNC(=O)C4CC4)cncc3C2)cn1` is -17.2%. The figure for `COC(=O)CNC(=O)C12CCC(=O)N1c1cc(Cl)ccc1S2` (centres undefined) is 15.9%; for `O=C(O)c1ccc(N2CCC(Oc3ccc(Cl)cc3)CC2)nc1` it is 29.4%. The figure for `CNC(=O)c1ccc(C2CCCN(C(=O)c3c(C)noc3C)C2)nc1` (centres undefined) is 17.1%; for `CCN1CCN(Cc2c(C3CCCC3)[nH]c3ncccc23)CC1` it is 20.4%; for `CC(C)NC(=O)CNC(=O)C12CCC(=O)N1c1cc(Cl)ccc1S2` (centres undefined) it is 73.6%. With `O=C(NCCSC1CCCC1)c1cc(Cl)ccn1`, the INHIBITION came to -45%. The figure for `CN(CCc1ccccc1)Cc1c(C2CCOCC2)[nH]c2ncccc12` is 17.125%. The figure for `Cc1ccc(CN2CCC3(CC(C(=O)NCC4CC4)=NO3)C2)s1` (centres undefined) is -117%; for `NC(=O)CC1CCCN(c2cncc(SCc3ccccc3)n2)C1` (centres undefined) it is -13.7%; for `Cc1ccc(N2CC[C@H]3C[C@H](C(=O)NCc4ccco4)O[C@@H]3C2)cc1` it is 40.1%. In the case of `O=C1CCCCN1CCCC(=O)N1CCC2(CC1)[C@H](O)C[C@@H]2O`, the INHIBITION was 26.8%.

Consider `CC(C)(C)C(=O)NCCC(=O)NCCc1ccn(-c2ccccc2)n1`, for which the INHIBITION came out at 23.4%. To `O=C(Nc1c(N2CCCC2)cccc1N1CCCC1)c1cnccn1` belongs 48%; to `O=C1CC(NCc2cnc(C3CCCCC3)nc2)CN1c1ccccc1` (centres undefined), 56.5%. To `CCNC(=O)N1CCc2ccc(NC(=O)NCCOCC)cc21` belongs -26.8%; to `O=C(O)c1cc2c(nc1-c1ccsc1)CCN(C1CCOC1)CC2` (centres undefined), 11.3%; to `CSc1nccc(N2C[C@@H](CN3CCCCC3)[C@@H](CO)C2)n1`, 55.7%.

As to `Cc1nn2c(N3CCC(O)CC3)cc(-c3ccccc3)nc2c1C`, the INHIBITION was 41.8%. Turning to `Cc1nn(C)cc1-c1cc(C(=O)N2CCc3ncc(Cl)cc3C2)on1`, the INHIBITION is given as 7.15%. To `COCCN(Cc1ccccn1)C(=O)CC1OCCc2ccsc21` (centres undefined) belongs 58.2%. The figure for `COCCCNc1ncc(-c2cccc(F)c2)c(-c2nccn2C)n1` is 13.7%. Regarding `CC1CCCN(CCCNC(=O)c2cn(C)nc2-c2cccnc2)C1` (centres undefined), the INHIBITION is 13.2%. The figure for `Cc1cccc(CN2CC[C@@H]3[C@@H]2CCN3C(=O)c2cnoc2C)n1` is -17%; for `CNc1cncc(C2CCN(C(=O)c3coc(C)n3)CC2)n1` it is 58%. The figure for `NCC1CCC(C(NC(=O)C2CC2)c2ccccn2)CC1` (centres undefined) is 29.3%; for `CCc1ccsc1C(=O)N1CCCN(Cc2cnn(CC)c2)CC1` it is 58.5%; for `Cc1oc(C(=O)O)cc1S(=O)(=O)Nc1cccc(Cl)c1F` it is -46.2%. Take `Cc1nc2c(c(N[C@@H](CO)C(N)=O)n1)Cc1ccccc1OC2`: the INHIBITION is -13.4%. The figure for `CC(C)CC(Cc1cccc(Br)c1)C(=O)O` (centres undefined) is 65.4%; for `Cc1cc(N(C)C)nc(C2COCCN2Cc2cscn2)n1` (centres undefined) it is 45.9%; for `COC1COC2(CCN(Cc3ccc4c(c3)OCO4)CC2)C1` (centres undefined) it is -39.3%. The figure for `Cc1cc(NCCNS(C)(=O)=O)nc2cc3c(cc12)CCC3` is -6.88%. In the case of `Cc1ccc(C(=O)NCC(C)Cn2ccnc2C)c(=O)[nH]1` (centres undefined), the INHIBITION was determined as 55.5%. To `CS(=O)(=O)c1ccc(NC(=O)NCCC2=CCCCC2)cc1` belongs -165%; to `CCc1noc(CNc2cc(F)ccc2OCC2CCCO2)n1` (centres undefined), 1.81%; to `Cc1nc(C)c(CC(=O)N2C[C@@H]3CC[C@H]2CN(c2cnccn2)C3)s1`, -102%. To `Fc1ccc(-c2nc(CN3CCOC(Cn4cccn4)C3)co2)cc1` (centres undefined) belongs 58%. Turning to `COc1cc(N2CCC3(C2)CN(c2cccnc2)C(=O)CN3C)ncn1` (centres undefined), the INHIBITION turned out to be 30.3%. To `CS(=O)(=O)NCc1cn2c(n1)CN(Cc1cccnc1)CC2` belongs -12.2%; to `CC(=O)c1cc2ncc(C(=O)NC3CCCCC3)cc2[nH]1`, -25.1%. The figure for `Cc1ccc(C(=O)N2CC[C@H](Oc3cccnc3C)[C@@H](O)CC2)s1` is 44.1%. The figure for `O=C(NCC1CC1)c1ccc(NC(=O)c2ccco2)cc1` is -64.3%.

As for `CCOCC1CN(C(=O)c2cnccn2)Cc2cnn(CC3CC3)c21` (centres undefined), the INHIBITION came to 6.6%. For `Cc1csc(CNc2nc3c(s2)c(C)nn3C)n1`, the INHIBITION came to 8.03%.

As to `CCC(C)(CNC(=O)c1ccon1)NC(=O)c1ccon1` (centres undefined), the INHIBITION amounted to -13.7%. For the compound `COCCN1CCOCC12CCN(Cc1ccn(C)n1)CC2`, the INHIBITION is 34.6%. The figure for `Cc1nc(C)n(CC2CN(CCOc3ccccc3F)CCO2)n1` (centres undefined) is 53.8%. The figure for `Clc1snnc1CN1CCN(c2nccs2)CC1` is 57.3%; for `COCCCN(Cc1cnc(C2CCCCC2)nc1)C1CCN(C)CC1` it is 49.4%; for `C[C@@H]1CN(c2ccc(Cl)cn2)C[C@]1(C)O` it is 4.161%. Consider `COCCn1cc2c(n1)C(CNC(=O)c1cc(C)[nH]c1C)OCC2` (centres undefined), for which the INHIBITION worked out at 23.6%.

As for `COCC(c1cccc(C(F)(F)F)c1)N(C)C(=O)c1ccccn1` (centres undefined), the INHIBITION was -5.285%. With `Cc1cc(CN2CC[C@H]3OCC[C@@]3(C(=O)NC(C)C)C2)no1`, the INHIBITION is recorded as 6.32%. To `OC1CCN([C@@H]2CCN(c3nc(-c4ccccc4)no3)C[C@H]2O)CC1` belongs 69.8%; to `COCCN1CCN(CC(O)c2ccc(OC(F)(F)F)cc2)CC1` (centres undefined), -24.2%; to `Cc1nc(-c2ccsc2)ccc1C(=O)NCCCN1CCOCC1`, 25.315%. The figure for `CN(Cc1nccn1CC(F)(F)F)C(=O)c1ccc2c(c1)OCO2` is 6.33%; for `Cc1c(C)c2c(c(C)c1O)CC[C@](C)(C(=O)O)O2` [(R)-TROLOX] it is -10.3%.

Regarding `O=C(NCC(O)c1cccc(F)c1)c1cccnc1O` (centres undefined), the INHIBITION is listed as 50.1%. Take `COc1ncc(NS(=O)(=O)c2ccc(OC)c(C)c2)c(OC)n1`: the INHIBITION is reported as 69.6%.

In the case of `O=C1[C@H]2CN(c3ncccn3)C[C@H]2CN1CC1CC1`, the INHIBITION was determined as 64.2%. On to `CCCN(CC)c1ccc(C(=O)N2CCCC2c2cnn(C)c2)cn1` (centres undefined), for which the INHIBITION is 22.3%. As to `Cn1cccc1C(=O)N1CCC2(CC1)CN(c1cncnc1)C(=O)CO2`, the INHIBITION is 11.4%. To `CC(=O)N1CCCC1c1ccc(C(=O)N2CCOCC2)s1` (centres undefined) belongs 21.7%. To `Cc1csc(NC(=O)C2(C)CN(C)CCO2)n1` (centres undefined) belongs 12.235%; to `CCOc1ccc(C(C)NC(=O)N2CCC(C(N)=O)CC2)cc1OC` (centres undefined), 47.4%; to `O=C(c1cccnc1)N1CCC2(CC1)COC(COc1ccccn1)C2` (centres undefined), -2.25%.

As to `Cc1ccc(-c2nc(CC(=O)NCC3CCCN(C(C)C)C3)cs2)o1` (centres undefined), the INHIBITION is on record as 38.7%.

Take `CC(=O)N1C[C@H](NC(=O)c2cscn2)[C@@H]2OCCC[C@@H]21`: the INHIBITION is 42.6%. The figure for `CN(Cc1ccc([S+](C)[O-])cc1)c1ccccn1` (centres undefined) is 40.5%; for `CC1=Nc2c(c(=O)[nH]n2C2CCCCC2)C(c2ccc(C(=O)O)cc2)S1` (centres undefined) it is 36.55%. `Cn1cc(C#N)c(=O)n(CC(O)c2ccccc2F)c1=O` (centres undefined): the INHIBITION is recorded as -4.185%.

On to `CCC[C@H]1CN(Cc2ccccc2C#N)C[C@@H]1NS(C)(=O)=O`, for which the INHIBITION is 49.3%. For the compound `CCC(c1ccccc1)N1CCN(C(=O)c2cc(C(N)=O)c[nH]2)CC1` (centres undefined), the INHIBITION is -23.1%. Turning to `CS(=O)(=O)N1C[C@H]2N(c3ncccn3)CCC[C@@]2(C(=O)NCC2CC2)C1`, the INHIBITION was 35.8%.

`COCCN1CCC(c2nc3ccc(-c4ccccc4)cn3n2)CC1`: the INHIBITION was -18.4%. To `CC(c1cccnc1)N1CCN(CCCC#N)CC1` (centres undefined) belongs 41.4%. The figure for `CSCCNC(=O)c1coc(COc2ccc(F)cc2)n1` is 49.5%; for `CNCc1ccc([C@@H]2CN(C(C)=O)C[C@H]2C(N)=O)cc1` it is -2.46%. To `O=C(CCN1CCOCC1)Nc1cccc(CNCc2cccs2)c1` belongs 49.2%.
